Experimental data as given in PubChem BioAssay AID1421 (Emory University Molecular Libraries Screening Center, 2008).
Among all 1,300 compounds or so, about 140 (11%) were called active. How the calls were made is not given here. Not all results are given here. Results with a measured potency or affinity are listed apart.

Molecular target: Prostaglandin E2 receptor EP2 subtype (Homo sapiens) (UniProt P43116)
Test: EP2 receptor modulators, dose response, cell-based, human EP2, PGE2 EC50 shift (AID 1421)
Conditions: EP2-expressing cells, PGE2 EC50 shift by compound; at 20 µM

Chain of Prostaglandin E2 receptor EP2 subtype (Homo sapiens) (P43116 whole entry, looked up): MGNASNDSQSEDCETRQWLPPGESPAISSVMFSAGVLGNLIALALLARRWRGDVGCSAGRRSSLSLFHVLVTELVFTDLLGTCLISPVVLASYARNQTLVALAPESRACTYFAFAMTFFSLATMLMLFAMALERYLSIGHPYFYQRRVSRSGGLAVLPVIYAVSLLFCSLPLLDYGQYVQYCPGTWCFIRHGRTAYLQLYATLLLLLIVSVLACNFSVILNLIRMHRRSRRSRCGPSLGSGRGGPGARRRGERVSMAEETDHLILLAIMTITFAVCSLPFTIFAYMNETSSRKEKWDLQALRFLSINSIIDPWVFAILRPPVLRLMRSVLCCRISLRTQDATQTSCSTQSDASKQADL

PGE2 EC50 with compound, inactive:
CC(=O)N1N=C2/C(=C/c3ccccc3)CCCC2C1c1ccccc1 (stereo not drawn) 0.44 nM
CCN=C1S/C(=C\c2ccc(O)c(OCC)c2)C(=O)N1CC 0.39 nM
CCCCOP(=O)(OCCCC)C(Nc1ccccc1)c1ccc2c(c1)OCO2 (stereo not drawn) 0.36 nM
CC(C)N(CCNC(=O)c1oc(=O)c2ccccc2c1-c1ccccc1)Cc1ccco1 0.81 nM
C/C(=N\N(Cc1ccccc1)c1ccccc1)c1cccnc1 0.37 nM
Oc1ccc(/C=N/N(Cc2ccccc2)c2ccccc2)cc1 0.73 nM
c1ccc(-c2ccccc2-c2nc(-c3cccnc3)no2)cc1 0.05 nM
Cc1scc(-c2n[nH]c(=S)n2Cc2ccccc2)c1C 0.54 nM
COc1ccc(N2CCN(c3nc4c(c(=O)n(C)c(=O)n4C)n3Cc3ccccc3)CC2)cc1 0.9 nM
Cc1cc(NC(=O)C2=C(O)c3ccccc3S(=O)(=O)N2C)no1 0.77 nM
Cc1ccccc1NC1=C(C(=O)c2ccccc2)N(C)S(=O)(=O)c2ccccc21 0.78 nM
CCOC(=O)CC(=O)CSc1nc(-c2ccc3c(c2)OCO3)cc(C(F)(F)F)c1C#N 1.22 nM
Cc1noc(C)c1CSc1nc2ccccc2c(=O)n1-c1ccc(Cl)cc1 0.51 nM
Cc1noc(C)c1CSc1nc2ccccc2c(=O)n1-c1ccc(F)cc1F 0.51 nM
CSc1nc(Oc2ccccc2)c2sccc2n1 0.62 nM
CCOC(=O)n1c(=O)n(Cc2ccc(Cl)c(Cl)c2)c2ccccc21 0.31 nM
COC(=O)c1cc(Br)c(=O)n(-c2nccs2)c1 17 nM
C=C(C)COc1ccc2c(c1)CC[C@@H]1[C@H]3C/C(=N/O)C(=O)[C@]3(C)CC[C@@H]21 0.41 nM
Cc1cccc(OC(=O)c2sc(Cl)nc2C)c1 0.61 nM
Cc1noc(C)c1CSc1ncnc2sc(C)c(C)c12 0.35 nM
O=C(Nc1ccc2c(c1)OCO2)c1cccc2c1C(=O)N(C1CCCCC1)C2 0.58 nM
CCc1nc(N2CCC(C)CC2)c2oc3ccccc3c2n1 0.32 nM
CCOP(=O)(OCC)c1nc(-c2cccc3ccccc23)oc1N1CCCCC1 0.42 nM
O=C(c1ccc2c(c1)OCO2)N(Cc1cccs1)C1(C(=O)NC2CCCCC2)CCCCC1 0.42 nM
O=C(COc1ccc(Br)cc1)Nc1ccc(-c2nnc(-c3ccco3)o2)cc1 0.53 nM
Cc1ccc2nc(N3CCC(C(=O)O)CC3)nc(-c3ccccc3)c2c1 0.5 nM
Cc1ccc(-n2c(Cc3cccc4ccccc34)n[nH]c2=S)c(C)c1 0.39 nM
CN(C)Cc1ccccc1Sc1cccc2ccccc12 0.37 nM
Cc1ccnc(SCC(=O)n2c3c(c4ccccc42)CC(C)CC3)n1 (stereo not drawn) 0.26 nM
COc1ccccc1-c1nnc(SCC(=O)c2ccc(C3CCCCC3)cc2)n1Cc1ccco1 0.46 nM
O=C(CN1CCN(Cc2ccccc2)CC1)Nc1ccccc1-c1ccccc1 0.83 nM
CCOC(=O)C1=NN(c2cccc(C)c2)C2(S1)SC(C(C)=O)=C(C)N2c1ccccc1 (stereo not drawn) 0.51 nM
Cc1ccccc1-n1c(Cn2c(=O)sc3ccccc32)nnc1SCC(=O)N1CCCC1 0.82 nM
Cc1cc(C)c2nc(N3CCCN(C(=O)c4ccco4)CC3)c(C#N)cc2c1 0.66 nM
COc1ccc(C2CC(c3cccs3)=NN2C(=O)c2ccc(Br)o2)cc1 (stereo not drawn) 0.71 nM
O=C1C2C3c4ccccc4C(c4ccccc43)C2c2nc3ccccc3n21 (stereo not drawn) 0.5 nM
COc1cc(C)c(NC(c2ccccc2)c2ccccc2)cc1OC 0.74 nM
c1ccc(-c2csc3ncnc(N4CCc5ccccc5C4)c23)cc1 0.28 nM
CCOC(=O)C(Cc1ccccc1)(NC(C)=O)C(=O)OCC 1.39 nM
O=C(O)CCCCCCCCCCCc1ccccc1 0.7 nM
O=c1c(O)c(-c2ccccc2)oc2ccc3occc3c12 0.43 nM
CCCCc1n[nH]c(=S)n1Cc1ccc(Cl)cc1 0.62 nM
CCCCc1ccc(-n2c(Cc3cccs3)n[nH]c2=S)cc1 0.6 nM
Cc1onc(-c2ccccc2)c1C(=O)N(Cc1ccco1)Cc1cccs1 0.49 nM
Cc1sc2ncnc(N(C)Cc3cccs3)c2c1C 0.78 nM
COc1cccc2[nH]c3c(N4CCCCC4)ncnc3c12 54.6 nM
O=C(c1cc2sccc2n1Cc1ccc(F)cc1)N1CCCc2ccccc21 0.27 nM
Cc1ccc(-c2nc3ccccc3nc2Cl)cc1 0.45 nM
CCOC(=O)c1c(NC(=O)CSC(=S)N(C)C)sc(C)c1C 0.55 nM
CCCOP(=O)(OCCC)C(Nc1cccc(C(F)(F)F)c1)c1ccc(C)cc1 (stereo not drawn) 0.23 nM
CCOP(=O)(OCC)c1nc(-c2cccc3ccccc23)oc1NCc1ccccc1 0.31 nM
CCOP(=O)(OCC)c1nc(-c2cccc3ccccc23)oc1NCCc1ccc(OC)cc1 0.72 nM
CCOC(=O)c1c(NC(=O)CN2C(=O)NC3(CCCCCC3)C2=O)sc(C)c1-c1ccc(C)cc1 0.74 nM
CCOP(=O)(OCC)c1nc(-c2ccc(C)cc2)oc1NCc1ccccc1 0.46 nM
Cc1ccccc1Nc1c(-c2ccccn2)nc2ccccn12 0.67 nM
COC(=O)c1cc2ccsc2n1Cc1ccccc1F 0.49 nM
CSc1nc(Sc2ccccc2Cl)c2ccccc2n1 0.41 nM
CCOC(=O)c1ccccc1NC(=O)CSc1ncc(C(=O)OCC)c(N)n1 0.55 nM
Cc1ccc(S(=O)(=O)n2c3ccc(F)cc3c3nc(C)sc32)cc1 0.2 nM
C=CCn1c(SCC(N)=O)nc(C)cc1=O 0.82 nM
C=CCn1c(SCc2c(C)noc2C)nc2sc(C)c(C)c2c1=O 0.57 nM
CC(=O)Nc1ccc(C2=NN(c3ccccc3)C(c3cccs3)C2)cc1 (stereo not drawn) 0.32 nM
CCCCCn1c(CN2CCN(c3cc(Cl)ccc3C)CC2)nc2c1c(=O)[nH]c(=O)n2C 1.94 nM
Brc1ccc(Cn2c(-c3cncs3)nc3ccccc32)cc1 0.43 nM
CCn1c2ccccc2c2cc(/C=N/n3c(C)nnc3C)ccc21 0.04 nM
Cc1ccccc1OCc1nc2ccccc2c(=O)n1/N=C/c1ccco1 0.61 nM
CN(c1ccccc1)C1CCCCC1NS(=O)(=O)c1ccc(Cl)cc1 (stereo not drawn) 0.38 nM
N#CCSc1nc2c(c(C3CC=CCC3)c1C#N)CCC2 (stereo not drawn) 0.5 nM
CSc1ccccc1NC(=O)COc1ccc(Cl)cc1C 0.35 nM
CN(CC(=O)Nc1ccccc1-c1ccccc1)Cc1ccccc1Cl 0.6 nM
C(=N\N1CCN(C2c3ccccc3-c3ccccc32)CC1)/c1cccnc1 0.43 nM
COC(=O)c1c(NC(NC(=O)C(C)C)C(Cl)(Cl)Cl)sc2c1CCCC2 (stereo not drawn) 0.51 nM
O=C(O)CSc1cc(-c2ccccc2)nc2ccccc12 1.19 nM
N/C(CSc1nc(-c2ccccc2)c(-c2ccccc2)o1)=N\O 0.37 nM
C=CCC(=O)OCCCCCCOc1ccc(C(=O)O)cc1 0.73 nM
CC(C)Oc1ccc(/C=C(/NC(=O)c2ccccc2)C(=O)NCCC(=O)O)cc1 0.98 nM
Cc1ccc(C(=O)OCC(=O)Nc2ccccc2Sc2ccccc2)cc1C 0.26 nM
CN(/N=C/C=C/c1ccccc1)C1=NS(=O)(=O)c2ccccc21 0.14 nM
CCC(C)(C)n1nnnc1C(c1ccncc1)N1CCC(Cc2ccccc2)CC1 (stereo not drawn) 1.27 nM
CC1=CC(C)(C)N(S(=O)(=O)c2ccc(C)cc2)c2cc(C)ccc21 0.39 nM
CC1(c2cc([N+](=O)[O-])cc([N+](=O)[O-])c2)CC(C)(C)N(C(=O)c2ccccc2)c2ccccc21 (stereo not drawn) 0.35 nM
CCOP(=O)(OCC)c1nc(-c2ccccc2)oc1NCc1ccccc1 0.36 nM
O=C(O)c1cccc(NN=C2c3ccccc3-c3ccccc32)c1 0.74 nM
O=c1c2oc3ccccc3c2[nH]c(=S)n1-c1ccccc1 1.48 nM
CN=C1CC(SC)=C1c1ccc(C)cc1 2.68 nM
Cc1cc(O)c(C=O)c2c1C(=O)Oc1c(C)c(O)c3c(c1O2)C(O)OC3=O (stereo not drawn) 0.42 nM
O=C(NNc1ccc([N+](=O)[O-])cc1[N+](=O)[O-])C1C2CCCCC21 (stereo not drawn) 1.49 nM
CCOC(=O)C1=C(C)N(C)C(C)=C(C(=O)OCC)C1c1ccsc1 0.71 nM
O=C(Oc1ccc(-c2nccc(-c3ccccn3)n2)cc1)c1cccc(C(F)(F)F)c1 1.38 nM
FC(F)(F)c1cccc(-c2cc3ccccc3nc2N2CCCC2)c1 0.54 nM
CCCCOc1cc(C)nc(NCc2ccccc2)n1 0.31 nM
COc1cnc(SCc2c(Cl)cccc2Cl)nc1Cl 0.18 nM
COC(=O)CSc1nc2c(c(C3CC=CCC3)c1C#N)CCC2 (stereo not drawn) 0.61 nM
